How the values were obtained:
Test in all cases: DAPPL (digital affinity profiling via proximity ligation, sequencing); 10 mM Tris-HCl pH 7.5, 50 mM NaCl, 1 mM DTT, 4% glycerol, room temperature, 30 min; GST-TFs on glutathione beads, 16-mer random dsDNA library, 0.1% formaldehyde crosslink after washing; high values mean tight binding
FLI1 = molecular target: T1, FLI1 (Homo sapiens, UniProt Q01543 1-452); conditions: protein: recombinant; tags: N-terminal GST; dsDNA, one strand shown
T1 sequence: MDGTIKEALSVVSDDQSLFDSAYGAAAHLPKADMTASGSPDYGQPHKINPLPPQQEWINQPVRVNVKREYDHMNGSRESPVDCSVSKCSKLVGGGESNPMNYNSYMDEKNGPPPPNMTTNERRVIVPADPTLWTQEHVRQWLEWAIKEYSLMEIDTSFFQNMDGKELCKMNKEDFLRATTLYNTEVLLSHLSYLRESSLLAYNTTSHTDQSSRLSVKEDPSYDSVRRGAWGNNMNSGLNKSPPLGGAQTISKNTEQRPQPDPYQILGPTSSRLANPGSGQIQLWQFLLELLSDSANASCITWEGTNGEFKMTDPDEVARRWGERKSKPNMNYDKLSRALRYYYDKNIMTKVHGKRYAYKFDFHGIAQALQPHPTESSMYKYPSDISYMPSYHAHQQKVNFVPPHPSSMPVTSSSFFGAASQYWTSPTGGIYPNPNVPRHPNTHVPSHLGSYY
Summary of the method: (§1)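 After expression in yeast as GST fusions, human transcription factors were bound to glutathione beads, DNA-barcoded and mixed with a tag-only sample. The pools were incubated with 200 nmole of a 16-mer random double-stranded DNA library in Tris/NaCl/DTT/glycerol buffer (30 min, room temperature), washed and crosslinked with 0.1% formaldehyde. Proximity ligation with BsaI/T4 ligase ran for 1 h at 37 °C, before PCR amplification and sequencing on an Illumina NextSeq500. Binding signal is a hexamer's read frequency for a factor divided by its frequency for the tag-only sample.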

ELK1 = molecular target: T2, ELK1 (Homo sapiens, UniProt P19419 1-428); conditions: protein: recombinant; tags: N-terminal GST; dsDNA, one strand shown
T2 sequence: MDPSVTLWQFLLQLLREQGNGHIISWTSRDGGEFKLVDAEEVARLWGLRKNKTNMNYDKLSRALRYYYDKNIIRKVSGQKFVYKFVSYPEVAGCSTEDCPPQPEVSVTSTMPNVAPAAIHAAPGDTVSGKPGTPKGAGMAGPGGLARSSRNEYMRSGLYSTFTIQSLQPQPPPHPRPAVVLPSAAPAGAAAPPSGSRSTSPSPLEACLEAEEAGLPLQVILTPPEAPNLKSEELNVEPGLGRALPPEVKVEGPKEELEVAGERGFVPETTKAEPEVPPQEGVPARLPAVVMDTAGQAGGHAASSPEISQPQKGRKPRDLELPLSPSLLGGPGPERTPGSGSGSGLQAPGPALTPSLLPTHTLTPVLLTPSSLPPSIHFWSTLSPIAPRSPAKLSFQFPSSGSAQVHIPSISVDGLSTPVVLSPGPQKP
Summary of the method: as §1

GABPA = molecular target: T3, GABPA (Homo sapiens, UniProt Q06546 1-454); conditions: protein: recombinant; tags: N-terminal GST; dsDNA, one strand shown
T3 sequence: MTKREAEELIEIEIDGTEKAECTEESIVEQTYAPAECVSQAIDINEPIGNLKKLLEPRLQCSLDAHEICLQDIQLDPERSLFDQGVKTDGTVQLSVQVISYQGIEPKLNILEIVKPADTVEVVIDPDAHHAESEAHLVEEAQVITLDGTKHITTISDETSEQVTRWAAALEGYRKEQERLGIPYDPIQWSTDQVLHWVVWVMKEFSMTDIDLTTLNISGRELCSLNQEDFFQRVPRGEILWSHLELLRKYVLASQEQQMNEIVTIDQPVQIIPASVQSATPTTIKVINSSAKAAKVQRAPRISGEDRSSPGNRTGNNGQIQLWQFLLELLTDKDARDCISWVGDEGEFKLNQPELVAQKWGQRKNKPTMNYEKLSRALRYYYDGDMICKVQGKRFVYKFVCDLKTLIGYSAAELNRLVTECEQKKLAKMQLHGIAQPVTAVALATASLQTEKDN
Summary of the method: as §1

ERG = molecular target: T4, ERG (Homo sapiens, UniProt P11308 1-479); conditions: protein: recombinant; tags: N-terminal GST; dsDNA, one strand shown
T4 sequence: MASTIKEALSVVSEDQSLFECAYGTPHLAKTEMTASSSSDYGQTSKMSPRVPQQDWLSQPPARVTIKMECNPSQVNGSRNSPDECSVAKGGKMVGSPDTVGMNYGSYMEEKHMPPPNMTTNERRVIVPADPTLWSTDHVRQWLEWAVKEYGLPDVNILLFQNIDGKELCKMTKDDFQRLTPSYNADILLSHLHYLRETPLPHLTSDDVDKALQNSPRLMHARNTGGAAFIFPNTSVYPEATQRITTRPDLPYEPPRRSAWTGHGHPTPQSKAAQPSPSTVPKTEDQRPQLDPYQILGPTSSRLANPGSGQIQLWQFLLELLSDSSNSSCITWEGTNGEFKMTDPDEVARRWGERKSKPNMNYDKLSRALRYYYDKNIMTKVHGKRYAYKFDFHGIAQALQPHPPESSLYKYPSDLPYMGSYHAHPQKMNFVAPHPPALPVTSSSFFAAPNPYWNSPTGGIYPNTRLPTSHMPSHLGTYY
Summary of the method: as §1

ELF1 = ELF1 (Homo sapiens, UniProt P32519 1-619); conditions: protein: recombinant; tags: N-terminal GST; dsDNA, one strand shown
ELF1, sequence (P32519 whole entry): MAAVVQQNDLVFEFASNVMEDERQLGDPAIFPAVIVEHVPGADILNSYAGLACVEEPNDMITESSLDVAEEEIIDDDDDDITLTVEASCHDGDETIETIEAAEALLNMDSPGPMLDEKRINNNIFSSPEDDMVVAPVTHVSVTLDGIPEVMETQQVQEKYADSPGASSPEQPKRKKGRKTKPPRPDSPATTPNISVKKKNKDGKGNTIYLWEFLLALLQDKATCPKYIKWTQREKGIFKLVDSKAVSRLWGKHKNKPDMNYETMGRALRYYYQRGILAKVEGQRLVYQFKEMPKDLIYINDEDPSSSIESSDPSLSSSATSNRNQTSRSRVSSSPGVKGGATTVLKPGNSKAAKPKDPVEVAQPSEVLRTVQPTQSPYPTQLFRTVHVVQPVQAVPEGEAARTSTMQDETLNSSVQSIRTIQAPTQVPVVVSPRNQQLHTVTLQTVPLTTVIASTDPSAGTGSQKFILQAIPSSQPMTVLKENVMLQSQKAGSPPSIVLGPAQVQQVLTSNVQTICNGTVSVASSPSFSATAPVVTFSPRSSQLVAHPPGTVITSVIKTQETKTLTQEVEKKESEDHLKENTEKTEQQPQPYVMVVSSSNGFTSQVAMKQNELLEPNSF
Summary of the method: as §1

EHF = molecular target: T5, EHF (Homo sapiens, UniProt Q9NZC4 1-300); conditions: protein: recombinant; tags: N-terminal GST; dsDNA, one strand shown
T5 sequence: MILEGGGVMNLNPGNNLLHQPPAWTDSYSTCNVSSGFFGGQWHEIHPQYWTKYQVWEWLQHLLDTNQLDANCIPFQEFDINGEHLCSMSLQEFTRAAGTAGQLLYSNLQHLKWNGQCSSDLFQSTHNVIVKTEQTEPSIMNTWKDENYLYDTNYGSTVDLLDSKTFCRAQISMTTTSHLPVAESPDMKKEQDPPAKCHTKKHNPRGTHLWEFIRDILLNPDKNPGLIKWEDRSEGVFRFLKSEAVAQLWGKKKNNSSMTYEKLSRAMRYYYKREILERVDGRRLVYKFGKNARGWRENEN
Summary of the method: as §1

SPI1 = SPI1 (Homo sapiens, UniProt P17947 1-270); conditions: protein: recombinant; tags: N-terminal GST; dsDNA, one strand shown
Summary of the method: as §1

SPIB = SPIB (Homo sapiens, UniProt Q01892 1-262); conditions: protein: recombinant; tags: N-terminal GST; dsDNA, one strand shown
SPIB, sequence (Q01892 whole entry): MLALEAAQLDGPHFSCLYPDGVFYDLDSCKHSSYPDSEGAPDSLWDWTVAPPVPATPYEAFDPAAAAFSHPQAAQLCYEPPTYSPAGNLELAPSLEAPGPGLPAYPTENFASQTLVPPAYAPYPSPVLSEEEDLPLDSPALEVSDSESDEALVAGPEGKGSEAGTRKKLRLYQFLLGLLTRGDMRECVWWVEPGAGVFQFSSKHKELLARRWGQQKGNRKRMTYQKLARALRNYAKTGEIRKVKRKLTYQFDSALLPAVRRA
Summary of the method: as §1

ELK3 = molecular target: T6, ELK3 (Homo sapiens, UniProt P41970 1-407); conditions: protein: recombinant; tags: N-terminal GST; dsDNA, one strand shown
T6 sequence: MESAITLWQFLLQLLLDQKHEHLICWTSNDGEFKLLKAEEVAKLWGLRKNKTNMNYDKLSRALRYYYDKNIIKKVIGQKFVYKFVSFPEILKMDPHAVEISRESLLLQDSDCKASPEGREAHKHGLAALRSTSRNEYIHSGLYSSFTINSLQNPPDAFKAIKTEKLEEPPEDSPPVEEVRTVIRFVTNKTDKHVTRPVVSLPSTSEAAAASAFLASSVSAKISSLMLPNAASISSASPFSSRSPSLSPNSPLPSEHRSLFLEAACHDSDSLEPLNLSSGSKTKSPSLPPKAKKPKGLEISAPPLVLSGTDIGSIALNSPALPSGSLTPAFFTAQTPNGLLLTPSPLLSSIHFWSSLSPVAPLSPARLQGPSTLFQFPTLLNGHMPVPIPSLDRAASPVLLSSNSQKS
Summary of the method: as §1

FEV = molecular target: T7, FEV (Homo sapiens, UniProt Q99581 1-238); conditions: protein: recombinant; tags: N-terminal GST; dsDNA, one strand shown
T7 sequence: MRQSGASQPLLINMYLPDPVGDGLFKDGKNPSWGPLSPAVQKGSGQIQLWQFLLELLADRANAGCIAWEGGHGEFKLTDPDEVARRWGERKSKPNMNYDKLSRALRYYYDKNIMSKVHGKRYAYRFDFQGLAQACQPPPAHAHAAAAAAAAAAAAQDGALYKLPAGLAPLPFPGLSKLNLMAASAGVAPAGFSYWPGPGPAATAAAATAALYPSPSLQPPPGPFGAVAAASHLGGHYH
Summary of the method: as §1

ETV5 = ETV5 (Homo sapiens, UniProt P41161 1-510); conditions: protein: recombinant; tags: N-terminal GST; dsDNA, one strand shown
ETV5, sequence (P41161 whole entry): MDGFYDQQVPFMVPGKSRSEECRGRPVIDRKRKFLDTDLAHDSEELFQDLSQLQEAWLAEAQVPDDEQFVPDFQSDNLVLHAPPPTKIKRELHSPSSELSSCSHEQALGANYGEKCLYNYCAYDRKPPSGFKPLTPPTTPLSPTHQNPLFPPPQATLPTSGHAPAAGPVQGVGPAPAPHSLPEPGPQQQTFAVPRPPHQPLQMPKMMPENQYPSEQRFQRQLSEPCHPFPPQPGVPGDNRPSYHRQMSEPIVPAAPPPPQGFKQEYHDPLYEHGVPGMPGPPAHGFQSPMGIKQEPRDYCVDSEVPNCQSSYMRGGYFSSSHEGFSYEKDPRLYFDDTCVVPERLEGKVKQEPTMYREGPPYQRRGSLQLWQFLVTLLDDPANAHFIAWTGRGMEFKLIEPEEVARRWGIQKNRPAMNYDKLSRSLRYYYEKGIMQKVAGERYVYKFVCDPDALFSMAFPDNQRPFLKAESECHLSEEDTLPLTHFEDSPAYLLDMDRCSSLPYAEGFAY
Summary of the method: as §1

HSF1 = HSF1 (Homo sapiens, UniProt Q00613 1-529); conditions: protein: recombinant; tags: N-terminal GST; chain copies: 3; dsDNA, one strand shown
HSF1, sequence (Q00613 whole entry): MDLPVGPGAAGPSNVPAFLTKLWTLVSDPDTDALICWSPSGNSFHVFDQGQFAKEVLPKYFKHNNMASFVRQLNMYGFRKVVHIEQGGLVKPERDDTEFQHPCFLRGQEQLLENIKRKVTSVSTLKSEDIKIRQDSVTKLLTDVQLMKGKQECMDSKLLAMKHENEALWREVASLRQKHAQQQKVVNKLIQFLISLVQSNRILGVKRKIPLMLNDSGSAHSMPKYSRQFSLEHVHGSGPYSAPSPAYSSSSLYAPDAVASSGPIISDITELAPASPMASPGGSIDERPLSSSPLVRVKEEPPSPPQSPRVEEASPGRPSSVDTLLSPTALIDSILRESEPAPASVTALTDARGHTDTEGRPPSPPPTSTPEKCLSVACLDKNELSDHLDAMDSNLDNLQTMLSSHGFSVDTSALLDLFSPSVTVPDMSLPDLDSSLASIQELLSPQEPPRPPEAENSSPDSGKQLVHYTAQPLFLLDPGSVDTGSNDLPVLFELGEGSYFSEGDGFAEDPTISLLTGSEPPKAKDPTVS
Summary of the method: as §1

SPIC = molecular target: T8, SPIC (Homo sapiens, UniProt Q8N5J4 1-248); conditions: protein: recombinant; tags: N-terminal GST; dsDNA, one strand shown
T8 sequence: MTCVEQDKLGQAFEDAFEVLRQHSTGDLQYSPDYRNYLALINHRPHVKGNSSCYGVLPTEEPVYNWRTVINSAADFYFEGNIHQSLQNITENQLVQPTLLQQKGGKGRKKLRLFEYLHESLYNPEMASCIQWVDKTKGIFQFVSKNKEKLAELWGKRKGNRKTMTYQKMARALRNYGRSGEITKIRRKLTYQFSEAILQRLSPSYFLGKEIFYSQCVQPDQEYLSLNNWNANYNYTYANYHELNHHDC
Summary of the method: as §1

ELF4 = ELF4 (Homo sapiens, UniProt Q99607 1-663); conditions: protein: recombinant; tags: N-terminal GST; dsDNA, one strand shown
ELF4, sequence (Q99607 whole entry): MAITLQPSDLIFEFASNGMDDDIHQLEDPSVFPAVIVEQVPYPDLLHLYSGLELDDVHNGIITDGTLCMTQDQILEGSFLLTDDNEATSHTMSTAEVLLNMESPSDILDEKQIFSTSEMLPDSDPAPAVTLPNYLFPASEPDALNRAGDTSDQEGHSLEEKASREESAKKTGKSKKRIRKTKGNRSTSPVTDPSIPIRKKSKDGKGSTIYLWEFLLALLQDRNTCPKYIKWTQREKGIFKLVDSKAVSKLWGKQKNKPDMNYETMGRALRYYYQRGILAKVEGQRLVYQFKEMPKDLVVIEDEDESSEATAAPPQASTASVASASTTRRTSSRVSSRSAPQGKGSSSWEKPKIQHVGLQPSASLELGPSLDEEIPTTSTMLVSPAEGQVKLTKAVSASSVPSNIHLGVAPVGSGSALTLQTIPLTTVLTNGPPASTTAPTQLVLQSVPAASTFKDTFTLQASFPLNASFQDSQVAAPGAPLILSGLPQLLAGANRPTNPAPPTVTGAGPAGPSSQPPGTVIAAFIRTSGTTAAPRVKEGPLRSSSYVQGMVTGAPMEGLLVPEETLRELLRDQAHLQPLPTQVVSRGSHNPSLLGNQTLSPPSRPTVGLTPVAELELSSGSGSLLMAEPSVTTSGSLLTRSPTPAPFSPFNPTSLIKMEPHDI
Summary of the method: as §1

ELK4 = molecular target: T9, ELK4 (Homo sapiens, UniProt P28324-2 1-405); conditions: protein: recombinant; tags: N-terminal GST; dsDNA, one strand shown
T9 sequence: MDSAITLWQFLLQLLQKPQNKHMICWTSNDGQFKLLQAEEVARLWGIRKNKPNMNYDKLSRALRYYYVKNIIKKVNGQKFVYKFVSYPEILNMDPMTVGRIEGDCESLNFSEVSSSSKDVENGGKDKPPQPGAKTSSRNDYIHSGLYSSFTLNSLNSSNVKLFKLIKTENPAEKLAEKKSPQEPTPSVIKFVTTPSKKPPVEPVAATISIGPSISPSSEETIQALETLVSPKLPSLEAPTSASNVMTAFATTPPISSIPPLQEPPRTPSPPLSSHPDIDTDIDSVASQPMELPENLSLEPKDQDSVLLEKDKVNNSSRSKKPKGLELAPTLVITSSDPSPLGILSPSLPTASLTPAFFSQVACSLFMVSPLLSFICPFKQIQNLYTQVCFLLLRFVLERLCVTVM
Summary of the method: as §1

ETV2 = molecular target: T10, ETV2 (Homo sapiens, UniProt O00321 1-342); conditions: protein: recombinant; tags: N-terminal GST; dsDNA, one strand shown
T10 sequence: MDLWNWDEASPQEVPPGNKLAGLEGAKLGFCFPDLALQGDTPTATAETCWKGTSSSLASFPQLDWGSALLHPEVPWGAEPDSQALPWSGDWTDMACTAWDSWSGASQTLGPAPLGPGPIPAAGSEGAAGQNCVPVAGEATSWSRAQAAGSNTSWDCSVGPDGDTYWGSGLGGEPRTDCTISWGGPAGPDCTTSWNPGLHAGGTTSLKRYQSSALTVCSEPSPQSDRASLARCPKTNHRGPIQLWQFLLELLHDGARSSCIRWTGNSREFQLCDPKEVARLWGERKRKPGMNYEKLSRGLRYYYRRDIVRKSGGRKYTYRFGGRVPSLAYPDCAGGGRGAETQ
Summary of the method: as §1

ELF3 = molecular target: T11, ELF3 (Homo sapiens, UniProt P78545 1-371); conditions: protein: recombinant; tags: N-terminal GST; dsDNA, one strand shown
T11 sequence: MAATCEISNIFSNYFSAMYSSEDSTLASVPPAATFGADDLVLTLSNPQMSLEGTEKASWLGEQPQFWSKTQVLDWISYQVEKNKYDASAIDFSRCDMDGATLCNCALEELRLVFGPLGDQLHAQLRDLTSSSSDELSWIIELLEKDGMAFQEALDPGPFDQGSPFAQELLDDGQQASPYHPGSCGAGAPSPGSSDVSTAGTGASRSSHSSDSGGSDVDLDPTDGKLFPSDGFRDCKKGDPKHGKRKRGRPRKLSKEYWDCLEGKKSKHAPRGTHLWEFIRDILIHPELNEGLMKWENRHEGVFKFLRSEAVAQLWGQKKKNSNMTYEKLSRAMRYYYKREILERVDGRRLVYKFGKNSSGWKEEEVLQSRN
Summary of the method: as §1

CRX = CRX (Homo sapiens, UniProt O43186 1-299); conditions: protein: recombinant; tags: N-terminal GST; dsDNA, one strand shown
CRX, sequence (O43186 whole entry): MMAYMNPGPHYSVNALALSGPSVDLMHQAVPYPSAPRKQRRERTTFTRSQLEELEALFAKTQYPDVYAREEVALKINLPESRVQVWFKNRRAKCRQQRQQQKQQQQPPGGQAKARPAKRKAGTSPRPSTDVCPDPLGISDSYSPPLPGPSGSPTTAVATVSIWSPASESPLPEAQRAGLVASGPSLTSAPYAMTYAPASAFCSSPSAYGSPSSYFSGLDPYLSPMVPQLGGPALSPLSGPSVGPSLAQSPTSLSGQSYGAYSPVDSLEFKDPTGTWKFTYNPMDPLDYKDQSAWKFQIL
Summary of the method: as §1

ETV1 = ETV1 (Homo sapiens, UniProt P50549 1-477); conditions: protein: recombinant; tags: N-terminal GST; dsDNA, one strand shown
ETV1, sequence (P50549 whole entry): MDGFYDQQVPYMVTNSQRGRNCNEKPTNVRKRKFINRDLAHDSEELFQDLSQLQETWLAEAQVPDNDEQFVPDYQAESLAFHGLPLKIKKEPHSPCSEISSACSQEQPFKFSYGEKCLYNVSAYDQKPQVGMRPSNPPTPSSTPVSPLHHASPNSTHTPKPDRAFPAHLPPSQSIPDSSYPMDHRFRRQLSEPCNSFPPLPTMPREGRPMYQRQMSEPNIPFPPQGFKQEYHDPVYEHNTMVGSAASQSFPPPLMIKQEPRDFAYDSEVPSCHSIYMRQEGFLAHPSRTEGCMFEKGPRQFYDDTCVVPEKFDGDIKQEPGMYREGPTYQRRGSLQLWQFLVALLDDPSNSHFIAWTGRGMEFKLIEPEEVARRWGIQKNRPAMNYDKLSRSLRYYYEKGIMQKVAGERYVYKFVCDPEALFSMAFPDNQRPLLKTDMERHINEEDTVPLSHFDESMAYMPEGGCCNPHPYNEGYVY
Summary of the method: as §1

GCATTT was tested, and the binding signal (FLI1) was 1.38 fold enrichment (6-mer frequency, TF over GST control), the binding signal (ELK1) was 1.38 fold enrichment (6-mer frequency, TF over GST control) and the binding signal (GABPA) was 1.36 fold enrichment (6-mer frequency, TF over GST control). For the same sequence, the binding signal (ERG) was 1.3 fold enrichment (6-mer frequency, TF over GST control), the binding signal (ELF1) was 1.33 fold enrichment (6-mer frequency, TF over GST control) and the binding signal (EHF) was 1.37 fold enrichment (6-mer frequency, TF over GST control). The binding signal (SPI1) was 1.58 fold enrichment (6-mer frequency, TF over GST control), the binding signal (SPIB) was 1.38 fold enrichment (6-mer frequency, TF over GST control) and the binding signal (ELK3) was 1.4 fold enrichment (6-mer frequency, TF over GST control). For the same sequence, the binding signal (FEV) was 1.57 fold enrichment (6-mer frequency, TF over GST control), the binding signal (ETV5) was 1.38 fold enrichment (6-mer frequency, TF over GST control) and the binding signal (HSF1) was 1.15 fold enrichment (6-mer frequency, TF over GST control). The binding signal (SPIC) was 1.37 fold enrichment (6-mer frequency, TF over GST control), the binding signal (ELF4) was 1.4 fold enrichment (6-mer frequency, TF over GST control) and the binding signal (ELK4) was 1.27 fold enrichment (6-mer frequency, TF over GST control). The binding signal (ETV2) was 1.25 fold enrichment (6-mer frequency, TF over GST control), the binding signal (ELF3) was 1.33 fold enrichment (6-mer frequency, TF over GST control) and the binding signal (CRX) was 1.16 fold enrichment (6-mer frequency, TF over GST control). The binding signal (ETV1) was 1.37 fold enrichment (6-mer frequency, TF over GST control).

From PMC7862700, “An all-to-all approach to the identification of sequence-specific readers for epigenetic DNA modifications on cytosine”
